About 2,400 (0.69%) of roughly 350,000 compounds were called active. Many of the other results were omitted from the sample, so actives are more common in it than they were. Values without a mark were called inactive. Rule as the data show it: active = inhibition above about 41%; inconclusive = no clear call, values can overlap the other calls; inactive = below that.

The assay is described as follows: blockers of LMP1-induced NF-kB reporter signal – cell-based, luminescence, single point, primary screen (AID 504558).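 Also: 0% = neutral control wells and 100% = reference inhibitor control.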 To be noted: LMP1-induced NF-kappaB luciferase reporter cells, at 12.5 µM, hits give high values.
For orientation: inhibition means the relative decrease from the control value, in per cent. For the compound `Oc1c(CN2CCCC2)cc(COCc2ccccc2)c2cccnc12`, the inhibition was 69% (active). `NC(=O)C1(Nc2ccccc2Cl)CCCC1`: the inhibition was -6.12%. For the compound `CN(C)C(CNC(=O)c1cccc(S(=O)(=O)N2CCc3ccccc3C2)c1)c1ccccc1` (centres undefined), the inhibition was -16.9%.

Consider `CC(C)N=C1CCCC1C(=S)SSC(=S)C1CCCC1=NC(C)C` (centres undefined), for which the inhibition was 24.4%. Turning to `O=C(CSCc1ccccc1)N1CCc2ccccc21`, the inhibition was -29.9%. Under `CCOC(=O)/C(=C\c1ccc([N+](=O)[O-])cc1)C(=O)c1cc(C(C)=O)c(Nc2ccccc2)s1` stands 55.7% (active). For the compound `C[C@@H]1CN([C@@H](C)CO)C(=O)c2cc(NS(C)(=O)=O)ccc2O[C@@H](C)CCCCO[C@H]1CN(C)C(=O)Nc1ccc2c(c1)OCO2`, the inhibition is -2.68%. The figure for `COc1cc(SC)ccc1C(=O)NNC(=O)C1COc2ccccc2O1` (centres undefined) is 3.35%; for `CCOc1cc2ccccc2cc1C(=O)Nc1ccccn1` it is -13.7%; for `COc1cc2ccc(C(C)=O)c(O)c2cc1OC` it is 3.32%. Under `Cc1nc(SCc2ccc(F)cc2)c([N+](=O)[O-])[nH]1` stands 2.2%.

Turning to `C[C@@H]1CN([C@@H](C)CO)C(=O)c2cc(Br)cnc2O[C@H]1CN(C)Cc1ccc(-c2ccccc2)cc1`, the inhibition is -10.5%. The figure for `CCN(CC)C(=O)C1=C(C)N(Cc2ccc(OC)cc2)C(=O)C(CC(=O)NCCCCc2ccccc2)C1` (centres undefined) is -3.18%. Under `COc1ccccc1C(=O)NC(=S)Nc1ccc(N2CCOCC2)cc1` stands 2.08%; under `COc1ncnc2c1ncn2CCCNCCN1CCOCC1`, -1.37%. For `COc1ccc(S(=O)(=O)N2CCC(C(=O)NCCC(=O)NCCc3cccc(F)c3)CC2)cc1`, the inhibition is 6.77%. The figure for `COC(=O)C(C)NC(=O)COc1ccc2ccccc2c1` (centres undefined) is -5.65%; for `O=C(Nc1cc(F)ccc1F)c1ccc2c(=O)n3c(nc2c1)CCC3` it is -23.7%; for `C[C@@H]1C[C@@H]2O[C@H]2/C=C\C=C\C(=O)Cc2c(Cl)c(O)cc(O)c2C(=O)O1` it is 80% (active). Under `OC(COc1ccc2c(c1)CCC2)CN1CCN(c2cccc(Cl)c2)CC1` (centres undefined) stands -1.09%; under `Cc1ccc(NC(=O)c2cccc(S(=O)(=O)N3CCCc4ccccc43)c2)nc1`, 16.9%. The figure for `O=C(C1=C[C@H](c2coc3ccccc3c2=O)C[C@H](OCc2ccc(CO)cc2)O1)N1CCOCC1` is -1.64%; for `CCOc1cc(/C=C(/C#N)c2ccc(Cl)cc2)cc(Cl)c1OCC(=O)O` it is 43.8% (active).

Regarding `CCCCCCNC(=O)O[C@H]1CN(C(=O)OC(C)C)N(C(=O)OC(C)C)[C@@H]2CN(S(=O)(=O)c3ccc(C)cc3)C[C@]12O`, the inhibition is -5.81%. Turning to `CC(C)[C@H](NC(=O)c1ccccc1F)C(=O)Nc1cccc(S(=O)(=O)N2CCOCC2)c1`, the inhibition is -8.03%. The figure for `COc1ccc(NC(=O)N2CCCC2C(=O)NCc2ccccc2Cl)cc1` (centres undefined) is 86.6% (active). Under `CNC(=O)c1csc(-c2ccccc2)n1` stands 6.33%. The figure for `O=C(COC(=O)c1ccc(S(=O)(=O)N2CCCCCC2)cc1)Nc1ccccc1C(F)(F)F` is -10.6%; for `CC(=O)c1ccc(Oc2cc(C)nc(-n3nc(C)cc3C)n2)cc1` it is 89.4% (active). Turning to `C[C@H]1NS(=O)(=O)c2cc(Cl)ccc2O[C@@H]1c1ccccc1`, the inhibition was -0.001%. For `C[C@@H]1CN([C@H](C)CO)C(=O)CCCn2nncc2CO[C@@H]1CN(C)S(=O)(=O)c1cccc(C#N)c1`, the inhibition was 1.72%. The figure for `COc1cccc(NC(=O)Nc2ccc(F)cc2)c1` is -3.33%. Under `CC1(C)C2CCC1(C)C(OC(=O)c1ccc(O)cc1)C2` (centres undefined) stands -2.13%. Under `CCC(C)Cn1c(O)cc2nn(-c3nc4ccccc4s3)c(=O)c-2c1C` (centres undefined) stands 51.8% (active); under `CCN(CC)C(=O)c1sc2nc(-c3ccccc3)ccc2c1N`, -15.3%; under `O=C1[C@H]2[C@@H](c3ccc(C(F)(F)F)cc3)N[C@]3(CCCN(Cc4ccc(Br)cc4)C3=O)[C@H]2C(=O)N1Cc1ccccc1`, -24.7%. On to `CCN(CC)C(=O)C1=C(C)N(Cc2ccccc2)C(=O)C(CC(=O)NC(c2ccccc2)c2ccccc2)C1` (centres undefined), for which the inhibition is 2.92%.

For the compound `CS(=O)(=O)N1CCN(C(=O)c2cc3ccccc3oc2=O)CC1`, the inhibition was 9.53%.

For `COc1ccc(-c2c(C#N)cnc(C)c2C)c(O)c1OC`, the inhibition was -4.81%. The figure for `Cc1nc(N)nc(SCc2ccc([N+](=O)[O-])cc2)c1N` is 50.3% (active); for `CCCc1cc(=O)oc2c(C)c(O)c(CN3CCCCC3)cc12` it is 5.86%; for `COc1cccc(/C=N\Nc2nncc(-c3ccccc3)n2)c1` it is -5.65%.

As for `O=S1(=O)CCN(C2CCCCCCCCCCC2)CC1`, the inhibition is 3.93%.

Take `CCCNC(=O)C1CC(=O)N(c2ccc(OCc3ccccc3)cc2)C1` (centres undefined): the inhibition is -15.7%.

Consider `Cc1ccc(/C=N/NC(=O)C2=NNC(c3ccccc3)(c3ccccc3)C2)c(O)c1`, for which the inhibition is 61.6% (active). Under `CC1CCCC(C)N1C(=O)COC(=O)c1ccccc1C(=O)c1ccccc1` (centres undefined) stands -3.93%; under `COc1ccc(CCNC(=O)CN(c2ccccc2)S(=O)(=O)c2ccccc2)cc1`, -10.2%; under `Cc1ccc(-c2ccc(CN3C(C(C)C)C(=O)N(Cc4cn(CCC5OCCCO5)nn4)CCS3(=O)=O)cc2)cc1` (centres undefined), 3.16%. Under `CC(=O)Nc1ccc2c3c(ccc([N+](=O)[O-])c13)CC2` stands 3.38%; under `COc1ccc(-c2cnc3c(c2)C(=O)N([C@H](C)CO)C[C@@H](C)[C@H](CN(C)Cc2ccccc2)O3)cc1`, -7.99%; under `O=C(CSc1nc2cc3c(cc2c(=O)n1CCC1=CCCCC1)OCO3)NCc1ccco1`, 44.3% (active). The figure for `COCCNC(=O)CSc1nc(N)c(NC(=O)c2ccco2)c(=O)[nH]1` is 2.34%; for `C[C@H]1CN([C@@H](C)CO)C(=O)c2cc(C3=CCCCC3)cnc2O[C@@H]1CN(C)C(=O)Cc1ccccc1` it is 5.28%.

`CC[C@]1(C(=O)OC)[C@H]2C(=O)N(Cc3ccccc3)C(=O)[C@H]2[C@H]2CN=C(SCc3ccc(C#N)cc3)N21`: the inhibition was 61.8% (active). Under `CCNC(=S)N1CCN(c2ncccn2)CC1` stands -18.8%; under `C[C@H]1CN([C@@H](C)CO)C(=O)CCCn2nncc2CO[C@@H]1CN(C)Cc1ccc(Oc2ccccc2)cc1`, 8.56%. For the compound `O=C(Nc1ccc2c(c1)[C@@H]1C[C@@H](CC(=O)N3CCCCC3)O[C@@H](CO)[C@@H]1O2)NC1CCCCC1`, the inhibition is 1.38%.

As for `O=C(O)CCCCCNc1ncnc2ccc(Br)cc12`, the inhibition was 3.15%.

On to `O=C(Cc1ccccc1)N1N=C(c2ccncc2)CC1(O)C(F)(F)F` (centres undefined), for which the inhibition was 4.93%. The figure for `O=C(Nc1ccc([N+](=O)[O-])cc1)C1CC12CCC2` (centres undefined) is -7.83%; for `Cc1cc(C)n(-c2nnc(N3CCN(c4ccccc4)CC3)nn2)n1` it is -13.2%; for `O=NN(CCCl)C(=O)NCCc1cccc[n+]1[O-]` it is 1.36%. Under `COc1ccc(OC(C)C(=O)Nc2cccnc2)cc1` (centres undefined) stands -0.732%. Consider `Cc1ccc2cc(/C=N/Nc3ccc(C(=O)O)cc3)c(Cl)nc2c1`, for which the inhibition is -63.4%. Consider `CC1(C)CC(=O)C=C(N2CCOCC2)C1`, for which the inhibition was 7.14%.

Regarding `O=C(Nc1nc2ccc([N+](=O)[O-])cc2s1)c1ccc(S(=O)(=O)N2CCCc3ccccc32)cc1`, the inhibition is 52.5% (active). The figure for `COc1ccc(NC(=O)C/C(C)=N/NC(=O)c2cnccn2)cc1Cl` is 0.411%; for `COc1ccc(Nc2ncnc3ccc(Br)cc23)c(OC)c1` it is 69.1% (active); for `COc1cccc(-n2c(=S)[nH]c3c(oc4ccccc43)c2=O)c1` it is -10.2%. `CCCCCCN1C[C@H](O)[C@@H](n2cc(C3CC3)nn2)C[C@@H]1c1ccc(Cl)cc1`: the inhibition is -2.06%. Turning to `O=C(c1cccs1)N1C[C@H](n2cc(C3CC3)nn2)[C@@H](O)C[C@@H]1c1ccccc1`, the inhibition is 5.6%. The figure for `Cc1ccc(S(=O)(=O)N2C[C@H]3n4c(=O)ccc(=O)n4C[C@H](OC(=O)NC4CCCC4)[C@@]3(O)C2)cc1` is 0.795%; for `COCCCn1c(=O)/c(=C/c2ccccc2OC(C)C)s/c1=C(\C#N)C(=O)Nc1ccc(C(=O)O)cc1` it is 4.37%; for `CCN(CC)c1ccc(/C=N/NC(=O)c2cnccn2)c(O)c1` it is 66.9% (active). The figure for `CN(C)CCN(C(=O)C1CCCCC1)c1nc2cc3c(cc2s1)OCO3` is 0.636%; for `COc1cccc(OC)c1C(=O)N1CCN(Cc2ccccc2F)CC1` it is 2.93%; for `COc1ccc(CN2C(=O)C(CC(=O)NCCCCc3ccccc3)CC(C(=O)N3CCOCC3)=C2C)cc1` (centres undefined) it is -8.73%. The figure for `O=C(N/N=C/C=C/c1ccco1)c1cccs1` is -24.5%; for `NC(N)=Nc1nc(-c2ccccc2)c2cc(Cl)ccc2n1` it is -32.8%. For `c1ccc(C(=NNc2nc3ccccc3s2)c2ccccn2)cc1`, the inhibition was 79.1% (active). The figure for `O=C(CC(CC(=O)c1ccccc1)c1ccco1)c1ccccc1` is -17.7%; for `CCN1C[C@@H]2[C@@H]3C(=O)N(Cc4ccccc4)C(=O)[C@@H]3[C@](Cc3ccccc3)(C(=O)OC)N2C1=NC1CCCCC1` it is 0.675%.

As for `CCCN=C1N(C)C[C@@H]2[C@@H]3C(=O)N(Cc4ccccc4)C(=O)[C@@H]3[C@](C)(C(=O)OC)N12`, the inhibition is -3.21%.

For `CC1(C2CC2)NC(=O)N(CC(=O)N2CCN(c3ccccc3F)CC2)C1=O` (centres undefined), the inhibition is -9.22%. The figure for `C#CCN(C[C@@H]1[C@@H](OC(=O)NC2CC2)[C@@H](OC(=O)NC2CC2)Cn2c(=O)ccc(=O)n21)S(=O)(=O)c1ccc(C)cc1` is 4.07%; for `CC[C@]1(C(=O)OC)[C@H]2C(=O)N(Cc3ccccc3)C(=O)[C@H]2[C@H]2CN=C(SCc3ccccc3)N21` it is -0.0665%; for `O=C(NCC(F)(F)F)c1ccc(S(=O)(=O)NCCc2ccc3c(c2)OCCO3)cc1` it is 0.519%. The figure for `CCc1nnc(NC(=O)c2cc(S(=O)(=O)N3CCN(CC)CC3)ccc2Cl)s1` is 68.4% (active); for `S=C(NCC1CCCO1)N1CCN(c2ccc(Cl)c(Cl)c2)CC1` (centres undefined) it is 10%.

The record behind these values is PubChem BioAssay AID504558 (Broad Institute, 2011).
